PubChem BioAssay (Tox21)
Where “and” joins values, the source holds several entries; their conditions need not be identical. Equal entries are not always repeated. Inconclusive results are not listed. A call without a number means that no potency is given here. Some compounds were tested as several samples or in several runs, with calls that do not always agree. Calls of active or inactive are those of the source. The call rests on the fitted dose curve; in most records, active means well fitted cell-killing curve with a large enough effect in the repeat runs; inconclusive means weak or mixed curves, or effect the other way; inactive means flat fitted curve, though single readings scatter.

Experiment: qHTS RealTime-Glo MT Cell Viability Assay in HEK293 cells - 24 hour (AID 1224886); further: nearly all actives have a fitted effect of over 50% in size
Settings: RealTime-Glo luminescence; series mostly up to 76.8 µM
From the text: National Center for Advancing Translational Sciences [NCATS]
NIH Chemical Genomics Center [NCGC]
U.S. Environmental Protection Agency [EPA]
National Institutes of Environmental Health Sciences [NIEHS]
National Toxicology Program [NTP]
U.S. Food and Drug Administration [FDA]
Measure of cell viability is critical in the cell-base assay. Analysis of cell viability is necessary for the characterization of cell responses to cytotoxic drugs and environmental stress. A RealTime-Glo MT Cell Viability Assay to monitor cell viability in real time of continues cell culture during 40 hours of compound treatment was used to screen Tox21 10K library compounds in Hek293 cells. The RealTime-Glo MT Cell Viability Assay is a nonlytic, homogeneous, bioluminescent method to measure cell viability in real time using a simple, plate-based method. The assay involves adding NanoLuc luciferase and a cell-permeant prosubstrate to cells in culture. Viable cells reduce the proprietary prosubstrate to generate a substrate for NanoLuc luciferase. This substrate diffuses from cells into the surrounding culture medium, where it is rapidly used by the NanoLuc Enzyme to produce a luminescent signal. The signal correlates with the number of viable cells, making the assay well suited for cytotoxicity studies.
Tox21 Assay Protocol Summary:
The mixture of Hek293 cell suspension and reagents were dispensed at 600cells/6 ul/well in 1536-well tissue culture treated black solid bottom plates using a Multidrop dispenser. After the assay plates were incubated at a 37 C/5% CO2 incubator for 5 hours, 23 nL of compounds dissolved in DMSO, positive and negative controls was transferred to the assay plate by a pintool work station. The plates were incubated at 37 C for 40 hours. The luminescence intensity were measured at 0h, 8h, 16h, 24h, 32h and 40h time points using ViewLux plate reader during compound treatment.
Potency means the concentration at half of the fitted maximal effect.

Row | Compound | Potency
1 | CCCC(O)C(CC)CO (stereo not given) | inactive
2 | CCCNC(=O)NS(=O)(=O)c1ccc(Cl)cc1 | inactive
3 | NC(N)=O | inactive
4 | CC(=O)NS(=O)(=O)c1ccc(N)cc1 | inactive
5 | O=C(O)c1cc(N=Nc2ccc(S(=O)(=O)Nc3ccccn3)cc2)ccc1O | inactive
6 | O=C1NC(=O)c2ccccc21 | inactive
7 | O=C(O)c1cccnc1 | inactive
8 | Nc1ccc(S(=O)(=O)Nc2nccs2)cc1 | inactive
9 | COc1c2occc2cc2ccc(=O)oc12 | inactive and 21.9 µM (active)
10 | Cc1ccc(S(=O)(=O)NC(=O)NN2CCCCCC2)cc1 | inactive
11 | O=C(O)CCCCCCCC(=O)O | inactive
12 | O=C(c1ccccc1)C(O)c1ccccc1 (stereo not given) | inactive
13 | CCCCOC(=O)CC(CC(=O)OCCCC)(OC(C)=O)C(=O)OCCCC | inactive
14 | N=C(N)c1ccc(OCCCCCOc2ccc(C(=N)N)cc2)cc1 | 19.4 µM (active) and 18.6 µM (active)
15 | OC(Cn1cncn1)(Cn1cncn1)c1ccc(F)cc1F | inactive
16 | c1ccc2[nH]ccc2c1 | 2.41 µM (active) and inactive
17 | C[C@]12C=CC(=O)C=C1CC[C@@H]1[C@@H]2[C@@H](O)C[C@@]2(C)[C@H]1CC[C@]2(O)C(=O)CO | inactive
18 | O=C(O)CCCCC(=O)O | inactive
19 | Cc1cc(=O)n(-c2ccccc2)n1C | inactive
20 | Cc1noc(NS(=O)(=O)c2ccc(N)cc2)c1C | inactive

Row | Compound | Potency
21 | CC(=O)Nc1nnc(S(N)(=O)=O)s1 | inactive
22 | Nc1ccc(S(=O)(=O)c2ccc(N)cc2)cc1 | inactive
23 | NS(=O)(=O)c1cc(C(=O)O)c(NCc2ccco2)cc1Cl | inactive
24 | Cc1ccc(O)cc1 | inactive
25 | NC(=O)c1ccccc1O | inactive
26 | O=C(O)c1cccc([N+](=O)[O-])c1 | inactive
27 | CC(O)CO (stereo not given) | inactive
28 | Nc1ccn([C@H]2CC[C@@H](CO)O2)c(=O)n1 | inactive
29 | O=NO | inactive
30 | O=C(O)CCC(=O)O | inactive
31 | OCCc1ccccc1 | inactive
32 | O=c1ccc2ccccc2o1 | inactive
33 | CC(C)[C@@H]1CC[C@@H](C)C[C@H]1O | inactive
34 | O=S(=O)(O)NC1CCCCC1 | inactive
35 | O=C(O)c1[nH]n(-c2ccc(S(=O)(=O)O)cc2)c(=O)c1N=Nc1ccc(S(=O)(=O)O)cc1 | inactive
36 | Cc1cc(=O)[nH]c(=S)[nH]1 | inactive
37 | O=C(O)CS | inactive
38 | CCCC(CCC)C(=O)O | inactive
39 | NNC(=O)c1ccncc1 | inactive
40 | CC(O)CN(CCN(CC(C)O)CC(C)O)CC(C)O (stereo not given) | inactive
